Reference: PubChem BioAssay (EPA / NIEHS)
Results filed as inconclusive are left out. The source made the active and inactive calls. Rule for the calls: active = hit-call score of the fitted dose curve at least 0.9, where 1 is the maximum; inconclusive = response in the unintended direction; inactive = score below 0.9.

How the values were obtained:
[1] = biological target: Estrogen receptor (Homo sapiens) (UniProt P03372); assay: ATG_hERa_XSP1: Attagene TRANS-FACTORIAL Multi-Species (XSP1) HepG2 Assay for human Estrogen Receptor (ESR1) (AID 2283780)
Procedure, shortened: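 HepG2 cells transiently transfected with GAL4-UAS reporter units and chimeric NR-Gal4 constructs; 24 h after dosing, reporter mRNA quantified by RT-PCR and capillary electrophoresis. Medium contained 3 nM 6-alpha-fluorotestosterone; activity fitted as gain-of-signal versus DMSO.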

[2] = system: turtle Estrogen Receptor (ESR1), gene 101933533; assay: ATG_trERa_XSP1: Attagene TRANS-FACTORIAL Multi-Species (XSP1) HepG2 Assay for turtle Estrogen Receptor (ESR1) (AID 2283781)
Procedure, shortened: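 HepG2 cells transiently transfected with GAL4-UAS reporter units and chimeric NR-Gal4 constructs, dosed for 24 h with 3 nM 6-alpha-fluorotestosterone present. Reporter mRNA was quantified by RT-PCR, fluorescent labelling and capillary electrophoresis, with gain of signal fitted relative to DMSO.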

AR (gene 367) [3] = biological target: AR (gene 367) (UniProt P10275); assay: ACEA_AR_agonist_80hr: ACEA Biosciences xCELLigence Real-Time Cell Analysis on Androgen Receptor Agonism for Proliferation (AID 2283783);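 note: hits increase impedance growth signal above DMSO baseline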
Procedure, shortened: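 22Rv1 human prostate cancer cells were seeded after preconditioning in assay medium and monitored overnight, then dosed in an eight-point 1:4 dilution series from 100 uM (≤0.5% DMSO). Impedance-based growth was read at 80 h, gain-of-signal versus DMSO.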

[4] = STM_H9_NormalizedViability: Cytotoxicity Assessment at 120 hours in the Stemina devTOX quickPredict H9 human embryonic stem cell (hESC)-based Assay (AID 2283784)
Procedure, shortened: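 Undifferentiated H9 hESCs kept pluripotent were exposed to compound, with media and chemical replaced every 24h. CellTiter-Fluor protease-substrate fluorescence was background-corrected and normalized per plate to the 0.1% DMSO vehicle; signal loss indicates reduced viability.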

AR (gene 367) [5] = biological target: AR (gene 367) (UniProt P10275); assay: ACEA_AR_antagonist_80hr: ACEA Biosciences xCELLigence Real-Time Cell Analysis on Androgen Receptor Antagonism for Proliferation (AID 2283787);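 note: hits lower the impedance growth signal relative to DMSO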
Procedure, shortened: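 Impedance readout (RT-CES), 80 h post-dose; loss-of-signal vs DMSO baseline. 22Rv1 cells in assay medium. Compounds: 8-pt 1:4 series, max 100 uM final, up to 0.5% DMSO; n = 2.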

[6] = biological target: Estrogen receptor beta (Homo sapiens) (UniProt Q92731); assay: ATG_hERb_XSP1: Attagene TRANS-FACTORIAL Multi-Species (XSP1) HepG2 Assay for human Estrogen Receptor (ESR2) (AID 2283788)
Procedure, shortened: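 Read-out: reporter mRNA induction by RT-PCR, HpaI digestion and capillary electrophoresis fluorescence, fitted in positive direction relative to DMSO baseline. Human liver HepG2 cells expressing ERβ-Gal4 fusion, dosed 24 h, medium containing 3 nM 6-alpha-fluorotestosterone.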

[7] = ATG_M_06_XSP1: Attagene TRANS-FACTORIAL Multi-Species (XSP1) HepG2 Assay for M06 Transcription Factor (Internal Marker) (AID 2283790)
Procedure, shortened: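 Transfected HepG2 multi-reporter system treated 24 h in the presence of 3 nM 6-alpha-fluorotestosterone. The M06 internal marker transcript was quantified by RT-PCR with capillary electrophoresis as a background control, and gain of signal was scored versus DMSO.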

[8] = ATG_M_61_XSP1: Attagene TRANS-FACTORIAL Multi-Species (XSP1) HepG2 Assay for M61 Transcription Factor (Internal Marker) (AID 2283797)
Procedure, shortened: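 HepG2 cells transiently transfected with multiplexed GAL4-driven reporter units, dosed 24 h with 3 nM 6-alpha-fluorotestosterone present. Reporter mRNA quantified by RT-PCR, 6-FAM labelling, HpaI digestion and capillary electrophoresis; internal-marker background control, gain of signal versus DMSO.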

[9] = ATG_M_19_XSP1: Attagene TRANS-FACTORIAL Multi-Species (XSP1) HepG2 Assay for M19 Transcription Factor (Internal Marker) (AID 2283798)
Procedure, shortened: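 HepG2 cells transiently transfected with multiplexed GAL4-UAS reporter units, dosed 24 h with 3 nM 6-alpha-fluorotestosterone present for partial AR stimulation. Reporter mRNA measured by RT-PCR with capillary electrophoresis; gain-of-signal fitted relative to DMSO.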

[10] = ATG_M_32_XSP1: Attagene TRANS-FACTORIAL Multi-Species (XSP1) HepG2 Assay for M32 Transcription Factor (Internal Marker) (AID 2283799)
Procedure, shortened: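 HepG2 cells transiently transfected with multi-species TRANS reporter units, dosed 24 h with 3 nM 6-alpha-fluorotestosterone present. Internal-marker reporter mRNA quantified by RT-PCR and capillary electrophoresis; positive-direction fit versus DMSO.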

[11] = biological target: Peroxisome proliferator-activated receptor gamma (Homo sapiens) (UniProt P37231); assay: ATG_hPPARg_XSP1: Attagene TRANS-FACTORIAL Multi-Species (XSP1) HepG2 Assay for human Peroxisome Proliferator-activated Receptor gamma (PPARg) (AID 2283800)
Procedure, shortened: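 HepG2 cells transiently transfected with GAL4-UAS reporter units carrying chimeric NR-Gal4 proteins; 3 nM 6-alpha-fluorotestosterone present. After 24 h dosing, reporter mRNA quantified by RT-PCR and capillary electrophoresis; gain of signal relative to DMSO.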

[12] = biological target: mouse Peroxisome Proliferator-activated Receptor gamma (PPARg), Pparg (gene 19016) (UniProt P37238); assay: ATG_mPPARg_XSP1: Attagene TRANS-FACTORIAL Multi-Species (XSP1) HepG2 Assay for mouse Peroxisome Proliferator-activated Receptor gamma (PPARg) (AID 2283802)
Procedure, shortened: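 HepG2 cells transiently transfected with GAL4-UAS reporter units driven by mouse PPARg–GAL4 chimera; 3 nM 6-alpha-fluorotestosterone present. After 24 h dosing, reporter mRNA quantified by RT-PCR, fluorescent labelling and capillary electrophoresis; gain of signal versus DMSO.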

[13] = biological target: Nuclear receptor subfamily 1 group I member 2 (Mus musculus) (UniProt O54915); assay: ATG_mPXR_XSP1: Attagene TRANS-FACTORIAL Multi-Species (XSP1) HepG2 Assay for mouse Pregnane X Receptor (PXR) (AID 2283803)
Procedure, shortened: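 Transiently transfected HepG2 cells expressing a receptor-Gal4 chimera drive a GAL4-UAS reporter; 3 nM 6-alpha-fluorotestosterone included. Reporter mRNA read 24 h post-dose by RT-PCR and capillary electrophoresis; gain of signal relative to DMSO.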

[14] = biological target: frog Thyroid hormone Receptor alpha (TRa), thra-a (gene 397942) (UniProt P15204); assay: ATG_frTRa_XSP1: Attagene TRANS-FACTORIAL Multi-Species (XSP1) HepG2 Assay for frog Thyroid hormone Receptor alpha (TRa) (AID 2283804)
Procedure, shortened: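 HepG2 cells transiently transfected with frog TRa-GAL4 chimeric reporter units, dosed 24 hr with 3 nM 6-alpha-fluorotestosterone present; reporter mRNA quantified by RT-PCR, fluorescent labelling and capillary electrophoresis, gain of signal versus DMSO.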

[15] = biological target: human Thyroid hormone Receptor alpha (TRa), THRA (gene 7067) (UniProt P10827); assay: ATG_hTRa_XSP1: Attagene TRANS-FACTORIAL Multi-Species (XSP1) HepG2 Assay for human Thyroid hormone Receptor alpha (TRa) (AID 2283805)
Procedure, shortened: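 HepG2 cells transiently transfected with GAL4-UAS reporter units expressing chimeric NR-Gal4 proteins, dosed 24 hours with 3 nM 6-alpha-fluorotestosterone present. Reporter mRNA measured by RT-PCR and capillary electrophoresis; gain of signal fitted versus DMSO.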

[16] = system: turtle Thyroid Hormone Receptor, alpha (TRa), gene 101949057; assay: ATG_trTRa_XSP1: Attagene TRANS-FACTORIAL Multi-Species (XSP1) HepG2 Assay for turtle Thyroid Hormone Receptor, alpha (TRa) (AID 2283806)
Procedure, shortened: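 HepG2 cells transiently transfected with GAL4-UAS reporter units and chimeric receptor-Gal4 constructs, with 3 nM 6-alpha-fluorotestosterone present. Reporter mRNA was quantified 24 h after dosing by RT-PCR, 6-FAM labelling and capillary electrophoresis; gain of signal versus DMSO.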

[17] = ACEA_ER_AUC_viability: ACEA Biosciences xCELLigence Real-Time Cell Analysis on Estrogen Receptor Agonism for Viability (AID 2283782);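 note: continuous compound exposure with impedance area under curve over 80 h; hit means loss of impedance signal meaning reduced cell growth or viability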
Procedure, shortened: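 T-47D human breast cells in phenol red-free RPMI1640 with 10% charcoal-stripped FBS were dosed with an 8-point 1:4 dilution series from 100 uM top final concentration, in duplicate. Impedance-based growth was followed for 80 h; AUC analysed versus DMSO.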

[18] = biological target: GAL4 Transcription Factor (Internal Marker), GAL4 (gene 855828) (UniProt P04386); assay: ATG_GAL4_XSP1: Attagene TRANS-FACTORIAL Multi-Species (XSP1) HepG2 Assay for GAL4 Transcription Factor (Internal Marker) (AID 2283789)
Procedure, shortened: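 HepG2 cells transiently transfected with multiplexed GAL4-UAS reporter units were exposed for 24 h with 3 nM 6-alpha-fluorotestosterone present. Reporter mRNA was quantified by RT-PCR, FAM labelling, HpaI digestion and capillary electrophoresis; background-control readout, gain-of-signal versus DMSO.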

[19] = system: zebrafish Peroxisome Proliferator-activated Receptor gamma (PPARg), gene 557037; assay: ATG_zfPPARg_XSP1: Attagene TRANS-FACTORIAL Multi-Species (XSP1) HepG2 Assay for zebrafish Peroxisome Proliferator-activated Receptor gamma (PPARg) (AID 2283801)
Procedure, shortened: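 HepG2 cells transiently transfected with GAL4-UAS reporter units including a zebrafish PPARg–GAL4 chimera, dosed 24 h with 3 nM 6-alpha-fluorotestosterone present. Reporter mRNA quantified by RT-PCR, FAM labelling, HpaI digestion and capillary electrophoresis; induction versus DMSO.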

Measured: AC50

Sequence of Nuclear receptor subfamily 1 group I member 2 (Mus musculus) (O54915 whole entry, looked up, the tested form may be a part): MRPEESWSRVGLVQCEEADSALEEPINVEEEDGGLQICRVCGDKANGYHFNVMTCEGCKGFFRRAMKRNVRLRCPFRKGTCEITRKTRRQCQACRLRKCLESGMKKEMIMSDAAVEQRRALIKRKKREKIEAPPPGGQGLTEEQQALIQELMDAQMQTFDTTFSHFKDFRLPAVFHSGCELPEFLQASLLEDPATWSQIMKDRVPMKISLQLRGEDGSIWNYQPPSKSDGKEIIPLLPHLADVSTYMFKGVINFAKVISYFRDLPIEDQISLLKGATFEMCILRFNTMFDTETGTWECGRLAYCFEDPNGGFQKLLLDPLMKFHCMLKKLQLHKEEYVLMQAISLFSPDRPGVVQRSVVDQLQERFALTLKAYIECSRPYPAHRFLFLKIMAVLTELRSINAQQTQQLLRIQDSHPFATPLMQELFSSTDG
Sequence of Peroxisome proliferator-activated receptor gamma (Homo sapiens) (P37231 whole entry, looked up, the tested form may be a part): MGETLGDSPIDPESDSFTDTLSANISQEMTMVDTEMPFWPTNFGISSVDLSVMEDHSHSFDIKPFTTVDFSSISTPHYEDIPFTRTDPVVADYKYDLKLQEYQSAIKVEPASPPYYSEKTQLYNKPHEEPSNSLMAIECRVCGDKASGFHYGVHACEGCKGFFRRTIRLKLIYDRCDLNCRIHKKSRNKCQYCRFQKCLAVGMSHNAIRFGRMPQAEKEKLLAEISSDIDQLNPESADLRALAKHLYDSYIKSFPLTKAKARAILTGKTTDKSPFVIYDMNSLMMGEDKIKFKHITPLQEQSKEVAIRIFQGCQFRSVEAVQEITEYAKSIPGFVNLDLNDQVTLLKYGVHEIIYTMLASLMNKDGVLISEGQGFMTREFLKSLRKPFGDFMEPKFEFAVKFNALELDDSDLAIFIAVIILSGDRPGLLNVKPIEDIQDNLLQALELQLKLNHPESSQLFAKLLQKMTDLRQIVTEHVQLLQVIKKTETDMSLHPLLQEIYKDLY
Sequence of mouse Peroxisome Proliferator-activated Receptor gamma (PPARg), Pparg (gene 19016) (P37238 whole entry, looked up, the tested form may be a part): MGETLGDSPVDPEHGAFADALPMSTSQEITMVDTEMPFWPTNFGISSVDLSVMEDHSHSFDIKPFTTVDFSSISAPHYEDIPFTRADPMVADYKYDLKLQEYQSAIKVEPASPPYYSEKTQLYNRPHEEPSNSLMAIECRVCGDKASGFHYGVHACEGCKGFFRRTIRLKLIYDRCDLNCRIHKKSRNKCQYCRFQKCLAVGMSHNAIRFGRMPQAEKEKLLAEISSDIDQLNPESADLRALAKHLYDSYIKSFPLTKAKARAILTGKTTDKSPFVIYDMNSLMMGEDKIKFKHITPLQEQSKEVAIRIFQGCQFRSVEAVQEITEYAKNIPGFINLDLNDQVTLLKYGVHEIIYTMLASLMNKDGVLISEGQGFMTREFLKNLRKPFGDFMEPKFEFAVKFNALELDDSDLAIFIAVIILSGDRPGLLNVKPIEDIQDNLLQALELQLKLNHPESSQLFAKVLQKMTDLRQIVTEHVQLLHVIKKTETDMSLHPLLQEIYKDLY
Sequence of AR (gene 367) (P10275 whole entry, looked up): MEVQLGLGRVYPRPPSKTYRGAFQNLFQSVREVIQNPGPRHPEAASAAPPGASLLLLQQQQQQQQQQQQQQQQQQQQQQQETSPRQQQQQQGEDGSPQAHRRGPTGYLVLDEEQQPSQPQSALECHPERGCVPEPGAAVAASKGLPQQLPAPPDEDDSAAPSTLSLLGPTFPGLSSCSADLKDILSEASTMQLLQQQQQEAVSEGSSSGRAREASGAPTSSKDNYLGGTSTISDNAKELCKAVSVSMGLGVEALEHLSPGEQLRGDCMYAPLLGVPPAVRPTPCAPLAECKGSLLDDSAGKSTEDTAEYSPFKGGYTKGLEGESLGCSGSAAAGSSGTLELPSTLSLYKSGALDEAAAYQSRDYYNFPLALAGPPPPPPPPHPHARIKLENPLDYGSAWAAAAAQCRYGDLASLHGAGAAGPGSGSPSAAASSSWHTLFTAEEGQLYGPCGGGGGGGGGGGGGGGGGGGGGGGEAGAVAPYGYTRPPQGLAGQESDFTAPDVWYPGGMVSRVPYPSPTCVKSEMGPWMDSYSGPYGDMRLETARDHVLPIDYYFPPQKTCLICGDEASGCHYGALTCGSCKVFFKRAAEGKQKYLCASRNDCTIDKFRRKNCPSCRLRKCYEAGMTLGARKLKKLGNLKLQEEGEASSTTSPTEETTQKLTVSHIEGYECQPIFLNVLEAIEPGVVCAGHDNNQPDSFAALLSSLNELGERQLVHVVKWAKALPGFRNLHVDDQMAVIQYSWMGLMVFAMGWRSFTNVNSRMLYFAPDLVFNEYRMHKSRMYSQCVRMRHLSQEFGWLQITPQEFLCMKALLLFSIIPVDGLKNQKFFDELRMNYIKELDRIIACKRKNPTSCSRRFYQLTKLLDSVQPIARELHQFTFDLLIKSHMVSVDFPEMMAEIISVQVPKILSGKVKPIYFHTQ
Sequence of human Thyroid hormone Receptor alpha (TRa), THRA (gene 7067) (P10827 whole entry, looked up, the tested form may be a part): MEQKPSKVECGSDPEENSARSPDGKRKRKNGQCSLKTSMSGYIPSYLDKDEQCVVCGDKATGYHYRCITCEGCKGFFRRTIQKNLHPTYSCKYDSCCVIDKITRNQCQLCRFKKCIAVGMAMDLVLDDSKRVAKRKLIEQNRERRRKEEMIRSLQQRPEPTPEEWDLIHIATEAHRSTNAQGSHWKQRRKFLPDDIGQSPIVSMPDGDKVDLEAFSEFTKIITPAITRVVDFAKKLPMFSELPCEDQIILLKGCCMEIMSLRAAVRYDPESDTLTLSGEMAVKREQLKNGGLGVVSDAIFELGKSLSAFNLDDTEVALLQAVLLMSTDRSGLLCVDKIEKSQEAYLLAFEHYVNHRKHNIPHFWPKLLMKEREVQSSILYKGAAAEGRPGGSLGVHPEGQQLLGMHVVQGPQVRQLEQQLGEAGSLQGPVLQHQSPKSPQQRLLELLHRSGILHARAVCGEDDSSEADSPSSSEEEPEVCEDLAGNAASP
Sequence of Estrogen receptor (Homo sapiens) (P03372 whole entry, looked up, the tested form may be a part): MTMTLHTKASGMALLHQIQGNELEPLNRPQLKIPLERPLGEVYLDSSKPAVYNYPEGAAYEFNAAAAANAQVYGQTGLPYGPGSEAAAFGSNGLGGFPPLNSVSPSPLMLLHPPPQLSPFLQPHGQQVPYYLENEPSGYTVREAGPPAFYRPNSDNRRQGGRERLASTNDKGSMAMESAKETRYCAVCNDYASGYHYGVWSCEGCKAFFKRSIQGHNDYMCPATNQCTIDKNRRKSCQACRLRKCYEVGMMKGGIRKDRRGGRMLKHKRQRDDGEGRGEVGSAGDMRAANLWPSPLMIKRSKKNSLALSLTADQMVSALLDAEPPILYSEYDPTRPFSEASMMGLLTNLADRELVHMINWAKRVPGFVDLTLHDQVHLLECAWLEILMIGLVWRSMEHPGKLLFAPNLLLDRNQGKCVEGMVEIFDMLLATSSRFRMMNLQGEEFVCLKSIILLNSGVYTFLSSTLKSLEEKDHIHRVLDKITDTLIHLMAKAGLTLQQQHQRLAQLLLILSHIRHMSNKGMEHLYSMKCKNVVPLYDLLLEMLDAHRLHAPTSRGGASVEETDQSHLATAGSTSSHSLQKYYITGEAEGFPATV
Sequence of frog Thyroid hormone Receptor alpha (TRa), thra-a (gene 397942) (P15204 whole entry, looked up, the tested form may be a part): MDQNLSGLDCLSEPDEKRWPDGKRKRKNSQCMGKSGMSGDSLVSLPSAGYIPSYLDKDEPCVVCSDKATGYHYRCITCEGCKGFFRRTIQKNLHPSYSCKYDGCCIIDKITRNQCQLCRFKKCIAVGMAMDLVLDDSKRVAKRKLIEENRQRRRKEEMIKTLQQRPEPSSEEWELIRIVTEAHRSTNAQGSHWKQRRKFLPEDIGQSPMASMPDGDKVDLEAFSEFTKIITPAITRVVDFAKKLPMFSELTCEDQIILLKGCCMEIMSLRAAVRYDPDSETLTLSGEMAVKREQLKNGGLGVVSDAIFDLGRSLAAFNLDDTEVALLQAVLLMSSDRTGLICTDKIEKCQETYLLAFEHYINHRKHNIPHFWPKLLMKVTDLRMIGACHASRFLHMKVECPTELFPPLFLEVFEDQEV
Sequence of Estrogen receptor beta (Homo sapiens) (Q92731 whole entry, looked up, the tested form may be a part): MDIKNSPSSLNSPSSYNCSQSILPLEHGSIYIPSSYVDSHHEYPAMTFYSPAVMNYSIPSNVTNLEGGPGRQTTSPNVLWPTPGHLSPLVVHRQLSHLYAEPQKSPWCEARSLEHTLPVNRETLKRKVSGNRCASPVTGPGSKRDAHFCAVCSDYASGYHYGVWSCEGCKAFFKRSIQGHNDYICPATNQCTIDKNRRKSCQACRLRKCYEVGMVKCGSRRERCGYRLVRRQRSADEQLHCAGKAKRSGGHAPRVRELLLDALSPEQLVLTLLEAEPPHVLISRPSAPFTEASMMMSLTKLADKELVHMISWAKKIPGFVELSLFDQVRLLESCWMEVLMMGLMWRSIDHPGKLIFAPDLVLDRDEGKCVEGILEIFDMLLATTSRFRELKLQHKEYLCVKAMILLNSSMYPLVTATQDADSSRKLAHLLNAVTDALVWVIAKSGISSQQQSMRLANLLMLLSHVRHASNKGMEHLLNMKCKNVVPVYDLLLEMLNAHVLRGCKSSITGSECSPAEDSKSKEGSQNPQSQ

CC1(C)CCC(=Cc2ccc(Cl)cc2)C1(O)Cn1cncn1 (stereo not given)
active: [1] 3.95 µM | [2] 5.79 µM | AR (gene 367) [5] 13.1 µM | [6] 46.6 µM | [13] 5.78 µM
inactive: AR (gene 367) [3] | [4] | [7] | [8] | [9] | [10] | [11] | [12] | [14] | [15] | [16]

COc1cc(Cl)c(OC)cc1Cl
inactive: [17]

O=C(O)c1c(Cl)ccc2cc(Cl)cnc12
inactive: [17]

CNC(=O)Oc1cccc2ccccc12
inactive: [17]

COP(=S)(OC)Oc1ccc([N+](=O)[O-])c(C)c1
inactive: [17] | [18] | [7] | [8] | [10] | [19] | [15] | [16]
active: [1] 36.7 µM | [2] 50.1 µM | [6] 64 µM | [11] 64.4 µM | [12] 100 µM | [13] 27.4 µM

CC(C)NC(=O)N1CC(=O)N(c2cc(Cl)cc(Cl)c2)C1=O
active: [1] 10.3 µM | [2] 41.4 µM | [11] 31.3 µM | [12] 30.4 µM | [13] 12 µM
inactive: [17] | [18] | [9] | [10] | [14] | [16]

Nc1cnn(-c2ccccc2)c(=O)c1Cl
inactive: [17]

O=P(O)(O)CCCl
inactive: [17]

CC(C)N1C(=O)c2ccccc2NS1(=O)=O
inactive: [17]

CCCC(=NOCC)C1=C(O)CC(CC(C)SCC)CC1=O (stereo not given)
inactive: [17]

CSC(=O)c1c(C(F)F)nc(C(F)(F)F)c(C(=O)SC)c1CC(C)C
active: [1] 6.12 µM | [17] 81.2 µM | [11] 7.26 µM | [12] 3.94 µM | [13] 0.139 µM
inactive: [2] | [9] | [10] | [19] | [15]

Nc1c(Cl)c(Cl)nc(C(=O)O)c1Cl
inactive: [17]

Nc1c(Cl)c(F)nc(OCC(=O)O)c1Cl
inactive: AR (gene 367) [3] | AR (gene 367) [5]

CC(C)C1(C)N=C(c2ncccc2C(=O)O)NC1=O (stereo not given)
inactive: [4]

COC(=O)c1c(C(F)F)nc(C(F)(F)F)c(C2=NCCS2)c1CC(C)C
inactive: AR (gene 367) [5]

CCOP(=S)(OCC)Oc1nc(Cl)n(C(C)C)n1
inactive: [4]

O=C1C2CC=CCC2C(=O)N1SC(Cl)(Cl)Cl (stereo not given)
inactive: [4]
